Bioassay records deposited in PubChem by National Center for Advancing Translational Sciences (NCATS).
Shown are actives, neighbours in structure and some others; about 2.8% of the full set was active somewhere.
HepG2 tox-1: kills HepG2 cells in TGF-b inhibitor counter-screen | HepG2 CAGA-GFP viability, ATP luminescence, 18 h | Potency, µM (highest dose often 46.1 µM), for inactives: top-dose activity change, negative = cytotoxicity, usual class: cytotoxic | 0.76% of 410,000 active | AID 588856
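CellTiter-Glo luminescence gave cytotoxicity after 18 hours at 37 degrees C. The cells were HepG2 CAGA-GFP in 1% FBS DMEM, stimulated with 500 pg/mL TGF-beta after compound addition. %Activity was normalised to no-cell wells (complete cell-killing) and DMSO (no toxicity), and curves were fitted and classified.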
HTT aggregate: mutant huntingtin aggregation inhibition | Potency, µM (doses to about 46.1 µM), without a hit: top-dose activity change, negative = inhibition, usual class: inhibitors | 1.1% of 220,000 active | PC12 HttQ103-GFP aggregates, Acumen cytometry, 40 h; also: % is scaled to controls: 0 for no effect and ±100 for the full control effect; nearly all actives have a fitted effect of over 60% in size
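Huntingtin Q103 exon 1–GFP aggregates in induced PC12 cells (100 nM tebufenozide) were quantified by cytometry from lysates, with compounds dosed in titration.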
ATXN2 expr inh: reduces ATXN2 reporter expression in HEK-293 cells; HEK-293 ATXN2-luciferase reporter, luminescence, 24 h; Potency, µM (highest dose often 57 µM), for the others: at the top dose activity change, negative = inhibition, most hits filed as inhibitors; 0.72% of 360,000 active; AID 1745845; also: % is scaled to controls: 0 for no effect and ±100 for the full control effect; nearly all actives have a fitted effect of over 55% in size
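qHTS (up to 57 uM final) was run with 24 h compound exposure of reporter cells at 37 °C. Each well was multiplexed: SteadyGlo luminescence measured ATXN2-luciferase expression after a fluorogenic Gly-Phe-AFC viability readout (25 uM final).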
ATXN viability: viability counter-screen for ATXN expression inhibitors | 0.49% of 400,000 active | S2 cells (HEK-293 line with an ATXN2-luciferase reporter) viability, CellTiter-Fluor protease fluorescence, 24 h | AID 651635 | Potency, µM (series often up to 56.7 µM), most hits filed as cytotoxic; also: nearly all actives have a fitted effect of over 40% in size
TGFb SMAD3 inh: blocks TGF-b signaling; Potency, µM (top dose mostly 46.1 µM), for inactives: top-dose activity, negative = inhibition, hits mostly inhibitors; 1.2% of 410,000 active; HepG2 CAGA-GFP TGF-b/SMAD3 reporter, GFP fluorescence, 18 h; TGF-beta stimulated, 500 pg/mL final; also: % is scaled to controls: 0 for no effect and ±100 for the full control effect; nearly all actives have a fitted effect of over 65% in size
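GFP signal (ex488/em500-530) from TGF-beta-stimulated HEPG2 CAGA-GFP cells, 500 pg/mL final, 18 h at 37 degrees C in DMEM plus 1% FBS, normalized to unstimulated and DMSO-stimulated controls.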
HTT ATP protect: Huntington cell model cytoprotection by ATP luminescence | PC12 HTT-Q103 induced, cytoprotection, ATP luminescence, 40 h | Potency, µM (titrated, usually from 56.4 µM), for inactives: cytoprotection (ATP increase), most hits filed as activators | 0.14% of 230,000 active; also: % of control where 0% means no effect; nearly all actives have a fitted effect of over 45% in size
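PC12 cells with ecdysone-inducible HTT exon 1 Q103-GFP, induced with 100 nM tebufenozide and co-treated with library compounds in a dose series (1536-well, 1500 cells/well). Cytoprotection read as ATP content by ATPlite luminescence.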
TGFb confirm: confirmation of TGF-b signaling inhibitors in HepG2 reporter cells; shares compounds with TGFb SMAD3 inh; HepG2 CAGA-GFP TGF-b reporter, GFP fluorescence, 18 h; cells stimulated with TGF-beta, 500 pg/mL; Potency, µM (top dose mostly 46.1 µM), for the others: at the highest dose activity, negative = inhibition, most hits filed as inhibitors; 63% of 1,600 active; AID 720534; also: % is scaled to controls: 0 for no effect and ±100 for the full control effect; nearly all actives have a fitted effect of over 65% in size
HepG2 tox-2: counter-screen for TGF-b inhibitors: cytotoxicity in HepG2 cells; shares compounds with TGFb SMAD3 inh; HepG2 CAGA-GFP viability, ATP luminescence, 18 h; cells stimulated with TGF-beta, 500 pg/mL; Potency, µM (series often up to 46.1 µM), for the others: at the highest dose activity, negative = cytotoxicity, hits mostly inhibitors; 27% of 1,600 active; AID 720535; also: % is scaled to controls: 0 for no effect and ±100 for the full control effect; nearly all actives have a fitted effect of over 70% in size
TGFb CCL64 inh: orthogonal confirmation of TGF-b inhibitors in CCL64 cells. shares compounds with TGFb SMAD3 inh. CCL64 CAGA-GFP reporter, TGF-b stimulated, GFP fluorescence, 18 h. Potency, µM (doses to about 46.1 µM), for inactives: at the highest dose activity, negative = inhibition, most hits filed as inhibitors. 41% of 1,600 active. AID 720536; also: nearly all actives have a fitted effect of over 65% in size
TGFb COP inh: validation of TGF-b inhibitors in HepG2 COP promoter reporter; shares compounds with TGFb SMAD3 inh; HepG2 COP-GFP TGF-b reporter, GFP fluorescence, 18 h; cells stimulated by added recombinant TGF-beta; Potency, µM (highest dose often 46.1 µM), for the others: at the top dose activity, negative = inhibition, hits mostly inhibitors; 3% of 1,600 active; also: nearly all actives have a fitted effect of over 70% in size
Active calls of the source: *; i = inactive; ? = inconclusive; . = no result shown; [ ] = another dose, or the depositor's remark. Calls follow the shape of the dose curve; as a rule, active = well fitted curve in the direction sought with a large enough effect; inconclusive = small, poorly fitted or top-dose-only effect, or another doubt; inactive = no such curve, though single readings can be large; an effect the other way counts as inactive or inconclusive. Potency is read from the fitted curve at half-maximal effect.

SMILES	HepG2 tox-1	HTT aggregate	ATXN2 expr inh	ATXN viability	TGFb SMAD3 inh	HTT ATP protect	TGFb confirm	HepG2 tox-2	TGFb CCL64 inh	TGFb COP inh
COc1ccccc1NC(=O)Nc1nc(C(N)C(C)C)cs1 (stereo unspecified)	-2%	.	?	i	?	.	.	.	.	.
CCC1Oc2ccc(C)cc2N(CC(=O)N(Cc2ccc(C)o2)C2CCCC2)C1=O (stereo unspecified)	3%	?	-4%	i	18µM*	25%[1.9 µM]	12µM*	-26%	?	-2%
Cc1cc(C)c(OCC(=O)Nc2nc(-c3ccccn3)cs2)c(C)c1	-35%	-30%	?	?	10µM*	-83%	?	-29%	?	31%
COc1cccc(CNC(=O)c2c(OC)cc(=O)n3c2CCN(C(=O)c2ccc(Cl)cc2)CC3)c1	.	.	.	i	.	.	.	.	.	.
O=C(NCCOc1ccccc1)O[C@@H]1C(=O)c2cc(Br)ccc2O[C@H]1c1ccc2c(c1)OCO2	.	.	.	.	.	-18%	.	.	.	.
C[N+](C)(C)CCN[N@@+]1(C)CCCc2ccccc21	.	.	.	.	.	-11%[10 µM]	.	.	.	.
Cc1nc(C(=O)NCC(=O)O)c(O)c2ccc(Oc3ccccc3)cc12	.	.	23%	.	.	.	.	.	.	.
COc1ccc(OC)c(NC(=O)C2(C)CCN2Cc2cccc(OC)c2F)c1 (stereo unspecified)	-10%	.	?	?	-19%	.	.	.	.	.
CN(C(=O)CSc1nnc(-c2ccc(F)cc2)c2ccccc12)C1CCS(=O)(=O)C1 (stereo unspecified)	-6%	?	39%	i	?	13%[10 µM]	.	.	.	.
Cc1c(C(=O)NCc2ccco2)cnn1-c1ncc2c(n1)-c1ccccc1CC2	.	.	.	i	.	.	.	.	.	.
COc1cccc(/C=N/Nc2ccc([N+](=O)[O-])cn2)c1O	i	.	8.9µM*	?	0.79µM*	.	1.6µM*	?	?	23%
C[n+]1c(/C=C/c2ccc(N)cc2)sc2ccccc21	-12%	.	.	.	-12%	.	.	.	.	.
CCCCCCC(=O)Cc1cc(OC)c(OC)cc1/C=C(/C(C)=O)C(=O)OC	.	.	.	.	.	-35%[10 µM]	.	.	.	.
Cc1c(C2(O)CCCCC2)[nH]c2cc(C(F)(F)F)ccc12	-90%	.	?	.	?	.	.	.	.	.
CCC(=O)N1CCN(c2ccc(NC(=O)c3ccc([N+](=O)[O-])o3)cc2Cl)CC1	-87%	20µM*	?	?	7.9µM*	0.63µM*	3.7µM*	9.2µM*	21µM*	-15%
Oc1ccc(C[C@H]2CNC(=S)N2C[C@H]2CCCN2C[C@H](Cc2ccccc2)N2C[C@H](Cc3ccc(O)cc3)N(CC3CCCCCC3)C2=S)cc1	-112%	.	0%	20µM*	7.1µM*	.	23µM*	?	13µM*	51%
CC(C)(C)c1cc(C=O)cc(C(C)(C)C)c1O	.	.	4%	i	.	.	.	.	.	.
COc1cc2c(cc1OC)C(C)N(C(=O)c1cc(C)on1)CC2 (stereo unspecified)	4%	.	0%	?	11µM*	.	7.3µM*	1%	?	?
CS/C(=N\S(=O)(=O)c1cccs1)Nc1ccc(F)c(Cl)c1	-4%	-19%	-9%	i	8.9µM*	-1%[10 µM]	?	-14%	-19%	-7%
Cc1noc(C)c1S(=O)(=O)Nc1ccc2c(c1)C(=O)N([C@@H](C)CO)C[C@H](C)[C@@H](CN(C)Cc1ccc(C(F)(F)F)cc1)OCCCC[C@H](C)O2	-47%	.	?	.	10µM*	.	?	?	33µM*	68%
